HT1080 IDH1KD tx – toxicity to HT-1080 IDH1 knockdown cells (counter line). HT-1080 IDH1 knockdown viability, ATP luminescence, 48 h. Potency, µM (highest dose often 46.1 µM), inactives show at the highest dose activity, negative = toxicity, actives largely listed as cytotoxic. 360,000 compounds, 2% hits;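 further: potency means the concentration at half of the fitted maximal effect; 0% = DMSO wells and -100% = cell-free medium wells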
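IDH1KD HT-1080 cells, 750/well, RPMI + 5% FBS; compound pinned after 2 h settling; 48 h, 37 °C; CellTiter-Glo luminescence; % activity normalised to DMSO and no-cell wells; curves fitted, classed by r2 and efficacy.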
TDP1 cell noCPT – qHTS for Inhibitors of human tyrosyl-DNA phosphodiesterase 1 (TDP1): qHTS in cells in absence of CPT; 420,000 compounds, 15% hits; AID 686978, 2013; DT40 Tdp1-/- hTDP1 cells, no CPT, ATP luminescence, 48 h; Potency, µM (doses to about 46.2 µM), inactives show at the top dose activity change, negative = growth inhibition, hits mostly inhibitors; further: potency means the concentration at half of the fitted maximal effect; nearly all actives have a fitted effect of over 55% in size
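Cells were dispensed at 400 per well, compounds added by pin tool, plates incubated ≥48 hr at 37 °C, then CellTiter-Glo added for 30 min at room temperature before luminescence reading. Line: DT40 Tdp1-/- complemented with hTDP1; camptothecin omitted.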
HT1080-NT tox – kills 2HG-producing HT-1080-NT fibrosarcoma cells; Potency, µM (doses to about 46.1 µM), without a hit: top-dose activity, negative = less viability, actives largely listed as cytotoxic; 360,000 compounds, 1.6% hits; HT-1080-NT fibrosarcoma viability, CellTiter-Glo ATP luminescence, 48 h;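 further: NT is the 2HG producing partner of a matched IDH1 knockdown line; potency means the concentration at half of the fitted maximal effect; 0% = DMSO-treated cells and -100% = media-only wells without cells; nearly all actives have a fitted effect of over 55% in size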
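HT-1080-NT; 750 cells/well; 5% FBS RPMI; 48 h compound, 37 degrees C; CellTiter-Glo luminescence; curve fitting and curve-class assignment.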
IL1B secr inh – blocks inflammasome-driven IL-1 beta release; THP-1 LPS/ATP IL-1B secretion, AlphaLISA, 16 h; stronger effect = lower value; activity change, % at 57.5 µM; 360,000 compounds, 4.7% hits; in the data active means activity change below about -50%; inconclusive means mostly about -30% to -49%
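Secreted IL-1B measured by AlphaLISA bead assay after 16 h compound exposure of THP-1 cells; compounds (final up to 57.5 uM) added 1 h before LPS (250 ng/mL) and ATP (1.25 mM) stimulation; lower signal means less secretion.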
TDP1 cell CPT – growth inhibition of DT40 Tdp1-/-;hTDP1 cells with camptothecin (screen for TDP1 inhibitors). chicken DT40 Tdp1-/-;hTDP1 cells + 20 nM CPT, ATP luminescence, 48 h. Potency, µM (top dose mostly 46.2 µM), for inactives: at the top dose activity change, negative = growth inhibition, hits mostly inhibitors. 420,000 compounds, 12% hits. AID 686979; further: potency means the concentration at half of the fitted maximal effect; nearly all actives have a fitted effect of over 55% in size
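Chicken DT40 Tdp1-/- cells complemented with human TDP1, 400 cells/well, exposed to compounds plus 20 nM camptothecin for at least 48 h at 37 C; viability read as ATP content by CellTiter-Glo luminescence.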
ELG1 repair inh – ELG1-dependent DNA repair inhibition; HEK293T ELG1-luciferase reporter, luminescence, 16 h; DNA damage induced by 5-fluorouridine; Potency, µM (series often up to 46.1 µM), inactives show at the top dose activity change, negative = inhibition, usual class: inhibitors; 330,000 compounds, 2.3% hits; further: potency means the concentration at half of the fitted maximal effect; nearly all actives have a fitted effect of over 55% in size
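5-Fluorouridine DNA damage + compound/DMSO, 2,000 cells/well, 16 h, 37 °C/5% CO2. ONE-Glo, 30 min RT, luminescence. Readout = decrease in reporter signal.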
* = called active by the depositor; u = inconclusive; x = no result shown; [ ] = remark or other dose. An excerpt weighted towards active compounds, which were near 19% of everything screened. Unless noted, the call rests on the fitted dose curve; in most records, active means well fitted curve in the direction sought with a large enough effect; inconclusive means small, poorly fitted or top-dose-only effect, or another doubt; inactive means no such curve, though single readings can be large; an effect the other way counts as inactive or inconclusive. Unless noted, on the % scale 0 is the no-effect control and ±100 the full control effect.

SMILES	HT1080 IDH1KD tx	TDP1 cell noCPT	HT1080-NT tox	IL1B secr inh	TDP1 cell CPT	ELG1 repair inh
COc1ccccc1NC(=O)CN1CCN(CC(=O)Nc2ccc(F)cc2F)CC1	22%	-22%	0%	37	-27%	u
COC(=O)Cc1csc(Nc2ccc(F)c(Cl)c2)n1	4%	2%	11%	13	-21%	-16%
CCN(C(=O)COC(=O)Cc1ccc(F)cc1)c1c(N)n(Cc2ccccc2)c(=O)[nH]c1=O	1%	-3%	5%	-3	-17%	27%
CC(C)C[C@H]1CNC(=S)N1CC1CCCN1C[C@H](Cc1ccccc1)N1C[C@H](Cc2ccc(O)cc2)N(CC2CCCCC2)C1=S (stereo partly specified)	u	u	-27%	u	u	x
Cc1ccc(S(=O)(=O)c2nc(S(=O)(=O)c3ccccc3)sc2N2CCN(CCO)CC2)cc1	-8%	u	u	-68*	u	-21%
COc1cccc(CNc2nc3cc(-c4ccccc4C)sc3c(=O)n2C)c1	u	23µM*	u	-8	21µM*	x
CC1(C)CC(Cc2cccc(C(F)(F)F)c2)N(C(=O)OC(C)(C)C)C1 (stereo unspecified)	-1%	-10%	1%	-13	4%	x
COc1ccc2cc(CN(Cc3ccco3)C(c3nnnn3C3CCCCC3)C(C)C)c(=O)[nH]c2c1 (stereo unspecified)	0%	u	1%	4	23µM*	6%
O=C(Nc1ccc(Br)cn1)c1cccc(C(=O)Nc2ccc(Br)cn2)c1	-4%	u	-4%	40	u	u
Cc1cc(C(C)(C)C)cc(C)c1S(=O)(=O)N1CC(=O)Nc2ccccc21	u	-30%	-29%	-63*	u	7%
CCCN1CCN(c2ncnc3sc(C(=O)Nc4ccc(C(C)C)cc4)c(C)c23)CC1	x	u	x	x	21µM*	x
O=C1NC(=O)N(Cc2ccccc2F)C1=O	-1%	-7%	17%	-7	2%	2%
CCOc1ccc2oc(=O)cc(CN3CCN(c4cc(C)ccc4C)CC3)c2c1	x	16µM*	x	x	15µM*	x
COC(C)(C)CCCC(C)C/C=C/C(C)=C/C(=O)O (stereo unspecified)	x	-23%	x	x	-6%	x
O=C(/C=N/NC(=O)c1ccc(Cl)cc1Cl)c1ccccc1	u	u	-18%	-77*	u	7%
Cc1ccc(OC(=O)c2snnc2C)cc1C	x	-3%	x	x	9%	x
O=C(Cn1c(=O)n(Cc2ccccc2)c(=O)c2oc3ccccc3c21)Nc1ccc(Cl)cc1	x	18µM*	x	x	u	x
COC(=O)CNc1nc(Cl)nc(Nc2ccc(C)cc2)n1	-1%	-9%	15%	4	-28%	8%
COC(=O)N1CCC2(CC1)CN(c1ccccc1)C2	x	-19%	x	x	-11%	x
Cn1cnc([N+](=O)[O-])c1Sc1nc(N)nc2c1ncn2Cc1ccccc1	-27%	u	0%	-101*	u	x
O=C(c1ccccc1)N1CCN(C(=O)c2ccccc2)c2ccccc21	u	u	-19%	-11	8.2µM*	x
CCCCC[C@H](O)/C=C/C1C(=O)C=C[C@H]1C/C=C\CCCC(=O)OC (stereo partly specified)	u	7.3µM*	u	-102*	5.8µM*	x
COc1ccc(-c2cc(C(=O)NCc3ccc(C(F)(F)F)cc3)[nH]n2)c(C)c1	u	u	u	-29	u	x
CCOC(=O)/C=c1\s/c(=C\c2ccc3cc(OC)ccc3c2)c(=O)n1CC(=O)NCc1ccc2c(c1)OCO2	9%	9.2µM*	12%	7	6.5µM*	u
c1cc(NC2CC2)nc(-c2ccoc2)n1	x	-3%	x	x	-10%	x
SMILES	HT1080 IDH1KD tx	TDP1 cell noCPT	HT1080-NT tox	IL1B secr inh	TDP1 cell CPT	ELG1 repair inh
CCCCn1c(O)c(/C=C/C=C/C=Nc2ccccc2)sc1=S	-8%	15µM*	-10%	-7	12µM*	6%
COc1ccc(N=N/C(=C\O)C(=O)c2ccco2)cc1	-3%	-9%	-12%	-3	8%	u
Cc1cccnc1NC(=O)c1c(O)c2ccccc2n(C)c1=O	-29%	23µM*	u	18	u	27%
O=C(OCC(=O)N1CCCC1)c1cnc(Cl)c(Cl)c1	10%	-25%	5%	u	-16%	22%
CN(C)CCNS(=O)(=O)c1ccc2c3c(cccc13)C(=O)N2	5%	u	-3%	4	-4%	5%
COc1ccc(/C=C/C(=O)O)cc1S(=O)(=O)NCc1cccnc1	14%	24%	25%	18	12%	-3%
COc1ccc(CN(C(=O)Cc2coc3ccc(C)cc23)C2CCS(=O)(=O)C2)cc1 (stereo unspecified)	x	u	x	x	-6%	x
O=C(NN1C(=O)/C(=C/c2ccc(O)c(O)c2)SC1=S)c1ccccc1	u	12µM*	-17%	31	u	-28%
COc1ccc(-c2cc(C(=O)NCC(c3ccco3)N(C)C)c3ccccc3n2)cc1OC (stereo unspecified)	9%	15µM*	-5%	-23	23µM*	u
CCNC(=S)N/N=C(\C)c1ccc2ccccc2c1OC(F)F	-17%	16µM*	-19%	32	23µM*	u
Cc1ccc(-c2noc(CCC(=O)NC3CCCc4ccccc43)n2)cc1 (stereo unspecified)	-23%	2.3µM*	-27%	-12	9.2µM*	u
CC(=O)Nc1nc(COc2ccccc2)cs1	18%	-19%	11%	-5	-10%	u
COCc1ccc(CN2Cc3ccccc3OC(c3ccccc3OC)C2)o1 (stereo unspecified)	x	-9%	x	x	-11%[9.04 µM]	x
N/C(=N\OC(=O)COc1ccc2ccccc2c1)c1ccncc1	-7%	u	-6%	-15	21µM*	6%
O=S(Cc1cc(Sc2ccccc2)nc(-c2ccccc2)n1)c1ccccc1 (stereo unspecified)	u	16µM*	u	-7	u	u
CCOC(=O)C1(Cc2ccccc2)CCN(Cc2cnn(C(C)C)c2)CC1	0%	-24%	0%	33	15%	-18%
O=C(CSc1nccn1Cc1ccc(Cl)cc1)Nc1ccc2c(c1)OCCO2	x	-9%	x	x	-22%	x

Bioassay records as filed in PubChem BioAssay.
